Assay results taken from paper PMC4336329 (PLoS ONE, 2015).
The whole screen tested about 310,000 compounds, of which about 14,000 (4.5%) showed an effect of 50% or more. Effects have a minus sign here. For the sample, strong results were picked, then their nearest neighbours and some compounds at random.

Target: human ether-à-go-go-related gene (hERG) potassium channel (human, UniProt Q12809)
Assay: primary screen, population patch clamp on CHO cells stably expressing hERG; higher = less effect of the substance
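Note: peak tail current of the secondary pulse compared with the same well before compound.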

Sequence of human ether-à-go-go-related gene (hERG) potassium channel (Q12809 whole entry, looked up): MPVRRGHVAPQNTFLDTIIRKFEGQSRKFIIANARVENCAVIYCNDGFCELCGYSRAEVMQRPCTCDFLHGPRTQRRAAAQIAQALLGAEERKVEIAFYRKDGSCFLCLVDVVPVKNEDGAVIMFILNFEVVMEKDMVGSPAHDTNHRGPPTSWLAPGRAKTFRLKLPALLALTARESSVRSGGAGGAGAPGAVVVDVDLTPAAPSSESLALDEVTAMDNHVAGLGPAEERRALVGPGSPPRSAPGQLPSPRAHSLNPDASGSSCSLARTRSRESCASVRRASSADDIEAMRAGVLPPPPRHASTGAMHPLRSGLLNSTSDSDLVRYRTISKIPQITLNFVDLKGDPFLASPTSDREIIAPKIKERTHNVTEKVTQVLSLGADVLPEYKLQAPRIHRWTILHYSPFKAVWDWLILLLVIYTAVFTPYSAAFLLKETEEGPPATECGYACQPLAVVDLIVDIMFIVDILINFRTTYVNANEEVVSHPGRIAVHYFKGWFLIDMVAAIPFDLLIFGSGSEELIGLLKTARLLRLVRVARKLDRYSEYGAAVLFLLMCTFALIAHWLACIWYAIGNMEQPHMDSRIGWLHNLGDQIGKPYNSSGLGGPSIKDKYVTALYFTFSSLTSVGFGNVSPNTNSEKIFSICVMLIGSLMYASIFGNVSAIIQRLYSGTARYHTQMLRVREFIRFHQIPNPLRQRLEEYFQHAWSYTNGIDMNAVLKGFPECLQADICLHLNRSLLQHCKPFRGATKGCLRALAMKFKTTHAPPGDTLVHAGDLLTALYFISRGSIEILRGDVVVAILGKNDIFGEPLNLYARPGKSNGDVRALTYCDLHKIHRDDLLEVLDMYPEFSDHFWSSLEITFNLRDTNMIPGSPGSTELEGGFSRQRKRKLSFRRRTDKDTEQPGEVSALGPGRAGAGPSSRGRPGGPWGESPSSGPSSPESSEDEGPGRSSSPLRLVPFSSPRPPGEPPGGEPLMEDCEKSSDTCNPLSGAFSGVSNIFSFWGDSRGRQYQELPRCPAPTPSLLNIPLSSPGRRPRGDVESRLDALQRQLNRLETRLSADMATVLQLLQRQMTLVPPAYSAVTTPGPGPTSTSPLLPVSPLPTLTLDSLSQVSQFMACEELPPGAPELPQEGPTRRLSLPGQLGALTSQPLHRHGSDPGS

First: COc1cc(/C=C2/N=C(C3CCCCC3)OC2=O)cc(OC)c1OC
Second: COc1ccc(C(=O)Nc2nc3ccccc3s2)cc1OC
The “hERG current change (%, negative = inhibition) at 10uM” value of the first is higher: -17.5% for the first, -65.8% for the second.

Going from `O=C(Cc1ccccc1[N+](=O)[O-])NCc1ccncc1` to `CC(C)CC(C(=O)NC(=O)NCc1ccccc1)N1C(=O)c2ccccc2C1=O` (stereo not drawn), the “hERG current change (%, negative = inhibition) at 10uM” value rises from 6.57% to 8.22%.

Going from `OC(Cn1c2ccccc2c2ccccc21)C[n+]1cccc2ccccc21.[O-][Cl+3]([O-])([O-])[O-]` (stereo not drawn) to `O=c1c2ccccc2c(=O)n(Cc2ccccc2)n1Cc1ccccc1`, the “hERG current change (%, negative = inhibition) at 10uM” value rises from -33.5% to 16.8%.

Going from `C=C(C)C(=O)N1CC2(CC(c3cccc(NC(=O)/C(C)=C\C)c3)=NO2)C[C@H]1C(N)=O` (stereo partly drawn) to `CCOC(=O)c1cn(CC(=O)Nc2ccc(OC)cc2OC)nn1`, the “hERG current change (%, negative = inhibition) at 10uM” value rises from 2.26% to 9.07%.

Compared with `Cc1ccc(-c2nn(C)c(=O)c3ccccc23)cc1S(=O)(=O)NCCN1CCOCC1`, `COc1ccc(CC(=O)Nc2nc3ccccc3s2)cc1S(=O)(=O)N1CCOCC1` is lower in “hERG current change (%, negative = inhibition) at 10uM” value: -2.69% for the first, -65.9% for the second.

Compared with `Cn1c(=O)[nH]c(=O)c2c1nc(N1CCOCC1)n2CCc1ccccc1`, `COCCN(C(=O)COC(=O)c1sccc1C)c1c(N)n(Cc2ccccc2)c(=O)[nH]c1=O` is higher in “hERG current change (%, negative = inhibition) at 10uM” value: -0.713% for the first, 15.4% for the second.

First: Cc1cccc(N=C2NC(=O)/C(=C/c3cccs3)S2)c1
Second: O=C(CCN1C(=O)/C(=C/c2cccs2)SC1=S)Nc1ccccc1O
The “hERG current change (%, negative = inhibition) at 10uM” value of the first is lower: 11.9% for the first, 13.7% for the second.

Compared with `COc1cc(C)c(/C=C(\C#N)C(=O)Nc2ccc(C)cc2)cc1C(C)C`, `COc1ccc(CC(=O)Nc2ccc(C#N)c(Cl)c2)cc1S(=O)(=O)N1CCOCC1` is lower in “hERG current change (%, negative = inhibition) at 10uM” value: 11.1% for the first, -68.1% for the second.

First: CCCN(CCC)CCCNC(=O)C(NS(=O)(=O)c1ccc2c(c1)CCC(=O)N2)c1ccccc1 (stereo not drawn)
Second: CC(C)c1ccc(NC(=O)CNC(=O)Cn2cnc3ccccc3c2=O)cc1
The “hERG current change (%, negative = inhibition) at 10uM” value of the first is higher: 20.5% for the first, 3.21% for the second.

Going from `CCn1ncc(S(=O)(=O)NCc2ccco2)c1C` to `Cc1ccc(N/C=C/C(=O)c2ccco2)c(O)c1`, the “hERG current change (%, negative = inhibition) at 10uM” value rises from -0.626% to 8.63%.

Compared with `O=C(Nc1ccc(S(=O)(=O)Nc2cnc3ccccc3n2)cc1)c1ccccc1Br`, `Cc1ccc(C(=O)Nc2ccc(Cl)cc2C(=O)c2ccccc2)cc1` is higher in “hERG current change (%, negative = inhibition) at 10uM” value: -10.5% for the first, 17.1% for the second.

Going from `COc1cc2c(cc1NC(=O)CSc1nc3ccc(C)cc3[nH]1)oc1ccccc12` to `COc1cccc(C(=O)Nc2nc3ccccc3s2)c1`, the “hERG current change (%, negative = inhibition) at 10uM” value falls from 7.65% to 4.88%.

Going from `CC(=O)N1CCN(c2nnc(-c3ccccc3)c3ccccc23)CC1` to `CC(=O)N1CCN(c2nnc(-c3ccc(C)cc3)c3ccccc23)CC1`, the “hERG current change (%, negative = inhibition) at 10uM” value falls from 3.22% to -38.6%.

Compared with `O=C(c1cccs1)N1CCN(c2ncccn2)CC1`, `O=C(c1cccs1)N1CCN(c2nnc(-c3ccccc3)c3ccccc23)CC1` is lower in “hERG current change (%, negative = inhibition) at 10uM” value: 0.299% for the first, -76.5% for the second.

Compared with `Cc1ccc(-c2nnc(N3CCN(C(=O)c4cccs4)CC3)c3ccccc23)cc1`, `Cc1ccc(-c2nnc(N3CCN(C(=O)CN4C(=O)c5ccccc5C4=O)CC3)c3ccccc23)cc1` is higher in “hERG current change (%, negative = inhibition) at 10uM” value: -65.4% for the first, 6.37% for the second.

First: O=C(CSc1ccccc1)N1CCN(S(=O)(=O)c2ccccc2F)CC1
Second: Cc1ccc(C)c(S(=O)(=O)N2CCN(C(=O)Cn3c(C(F)(F)F)nc4ccccc43)CC2)c1
The “hERG current change (%, negative = inhibition) at 10uM” value of the first is lower: -23.9% for the first, -1.16% for the second.

Compared with `Cc1c(N=Cc2cccnc2)c(=O)n(-c2ccccc2)n1C`, `CC(=O)n1c(=O)c2ccccc2c(=O)n1-c1ccccc1` is higher in “hERG current change (%, negative = inhibition) at 10uM” value: 2.93% for the first, 3.89% for the second.

First: CC(=O)Oc1ccc2c(=O)oc(-c3ccc([N+](=O)[O-])cc3)nc2c1
Second: COc1ccc(C(=O)Nc2nc3ccccc3s2)cc1
The “hERG current change (%, negative = inhibition) at 10uM” value of the first is lower: 1.56% for the first, 11.6% for the second.

Going from `O=c1c2ccccc2c(=O)n(-c2ccccc2)n1CCCCBr` to `Brc1ccc(OCCCCN2CCCCC2)cc1`, the “hERG current change (%, negative = inhibition) at 10uM” value rises from -63.5% to -53.6%.

Going from `Cc1cccc(C(=O)OCC(=O)c2c(N)n(CC(C)C)c(=O)n(C)c2=O)c1[N+](=O)[O-]` to `CC(C)(C)C(=O)OCCn1c(=O)c2cc3c(=O)n(CCOC(=O)C(C)(C)C)c(=O)c3cc2c1=O`, the “hERG current change (%, negative = inhibition) at 10uM” value rises from -29.1% to 25.5%.

Going from `O=C(CCCC(=O)OCC1CCCO1)OCC1CCCO1` (stereo not drawn) to `Brc1ccc(OCCCCCN2CCOCC2)cc1.O=C(O)C(=O)O`, the “hERG current change (%, negative = inhibition) at 10uM” value falls from 8.27% to -63.8%.

Going from `Cc1ccc(OCCCCN2CCCCC2)cc1` to `Cl.O=C(COc1ccc(Br)cc1)OCCN1CCCCC1`, the “hERG current change (%, negative = inhibition) at 10uM” value rises from -12.1% to 11.8%.

Compared with `CC1CCN(CCCCOc2ccc(Br)cc2)CC1`, `Brc1ccc(OCCOCCN2CCOCC2)cc1` is higher in “hERG current change (%, negative = inhibition) at 10uM” value: -69.4% for the first, -9% for the second.

Going from `Brc1ccc(OCCCN2CCOCC2)cc1.O=C(O)C(=O)O` to `COc1ccc(CC(=O)Nc2ccc(F)c(Cl)c2)cc1S(=O)(=O)N1CCOCC1`, the “hERG current change (%, negative = inhibition) at 10uM” value falls from -28.1% to -46.1%.

Going from `C#CCOCCOCCOCCNc1nc(N2CCN(C(=O)CCCCCCCCCCNC(=O)Cn3cc(C[C@@H](C)O)nn3)CC2)nc(N2CCN(C(=O)CCCCCCCCCCNC(=O)[C@H](CCCCN)n3cc(CCCC(=O)O)nn3)CC2)n1` to `COc1ccc(CC(=O)Nc2ccc(N3CCOCC3)cc2)cc1S(=O)(=O)N1CCOCC1`, the “hERG current change (%, negative = inhibition) at 10uM” value rises from -1.72% to 0.936%.

First: C1CCc2c(nc3nnnn3c2N2CCOCC2)C1
Second: COc1ccc(CC(=O)Nc2nc3ccc(F)cc3s2)cc1S(=O)(=O)N1CCOCC1
The “hERG current change (%, negative = inhibition) at 10uM” value of the first is higher: -3.03% for the first, -19.4% for the second.

Compared with `COc1ccc2nc(NC(=O)Cc3ccc(OC)c(S(=O)(=O)N4CCOCC4)c3)sc2c1`, `COc1cc(NC(=O)c2nccn2C)cc(C(=O)Nc2cccc(C(F)(F)F)c2)c1` is higher in “hERG current change (%, negative = inhibition) at 10uM” value: -22.1% for the first, 5.31% for the second.
